Assay results as given in PubChem BioAssay (NCI).
Compounds without any hit were thinned out: in the full panel of roughly 83,000, 20% have a hit.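 Activity criterion: percent growth below 10, measured after cells in 96-well plates were exposed to a single compound concentration for 48 hours.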 Activity calls are given as the source filed them.

How the values were obtained:
Assay in all cases: NCI-60 one-dose screen, 48 h (100 = growth as untreated, 0 = no growth, -100 = all killed)
[1] = test system: HCT-15 colon; conditions: 10 µM unless noted
[2] = test system: HT29 colon; conditions: 10 µM unless noted
[3] = test system: SNB-75 CNS; conditions: 10 µM unless noted
[4] = test system: SNB-19 CNS; conditions: 10 µM unless noted
[5] = test system: U251 CNS; conditions: 10 µM unless noted
[6] = test system: PC-3 prostate; conditions: 10 µM unless noted
[7] = test system: SK-MEL-5 melanoma; conditions: 10 µM unless noted
[8] = test system: UACC-62 melanoma; conditions: 10 µM unless noted
[9] = test system: LOX IMVI melanoma; conditions: 10 µM unless noted
[10] = test system: SK-MEL-28 melanoma; conditions: 10 µM unless noted
[11] = test system: EKVX NSCLC; conditions: 10 µM unless noted
[12] = test system: SN12C renal; conditions: 10 µM unless noted
[13] = test system: UO-31 renal; conditions: 10 µM unless noted
[14] = test system: TK-10 renal; conditions: 10 µM unless noted
[15] = test system: ACHN renal; conditions: 10 µM unless noted
[16] = test system: CAKI-1 renal; conditions: 10 µM unless noted
[17] = test system: A498 renal; conditions: 10 µM unless noted
[18] = test system: CCRF-CEM leukemia; conditions: 10 µM unless noted
[19] = test system: MOLT-4 leukemia; conditions: 10 µM unless noted
[20] = test system: SK-MEL-2 melanoma; conditions: 10 µM

Measured: growth

Cc1ccccc1N1C(c2ccccc2)=NNC12C=CC(=O)C=C2Cl (configuration not stated)
inactive: [1] 108% | [2] 96.2% | [3] 96.3% | [4] 106% | [5] 94.2% | [6] 96.2% | [7] 115% | [8] 98.1% | [9] 98.7% | [10] 101% | [11] 111% | [12] 96.3% | [13] 88.8% | [14] 109% | [15] 100% | [16] 105% | [17] 109% | [18] 101% | [19] 94.7%

Cc1cc(NCC(=O)Nc2ccc(-c3nc4ccccc4s3)cc2)no1
inactive: [1] 90.7% | [2] 105% | [3] 111% | [4] 96.5% | [5] 88.1% | [6] 96.6% | [7] 87.7% | [8] 86.5% | [10] 110% | [11] 108% | [12] 102% | [13] 77% | [14] 92.1% | [15] 111% | [16] 104% | [18] 53.7% | [19] 46.7%
active: [9] -42.7%

COc1cc(Nc2ncc3c(n2)-c2ccc(Cl)cc2C(c2c(F)cccc2OC)=NC3)ccc1C(=O)O
inactive: [1] 37.2% | [2] 40.7% | [3] 91.6% | [4] 74.1% | [5] 51.6% | [6] 60.7% | [7] 67.8% | [8] 64.6% | [9] 35.9% | [10] 84.7% | [11] 89.9% | [12] 72.6% | [13] 51.7% | [14] 63.9% | [15] 64.4% | [16] 68.2% | [18] 47.2% | [19] 52.8%

Cn1cc(-c2[nH]c3cc(NC(=O)[C@H](N)C4CCCCC4)cc4c3c2C=NNC4=O)cn1
inactive: [1] 20.1% | [8] 26.1% | [11] 33.1% | [14] 17.1%
active: [2] -11.1% | [3] -70.2% | [4] -24.4% | [5] -83.3% | [6] 7.2% | [7] -36.6% | [9] -73.4% | [10] -70% | [12] -11.5% | [13] -13.6% | [15] 4.51% | [16] 9.72% | [18] -29.4% | [19] -36.8%

C[C@@H](Oc1cc(-c2cnn(C3CCNCC3)c2)cnc1N)c1c(Cl)ccc(F)c1Cl
active: [1] -5.99% | [2] -49.4% | [3] -67.7% | [4] 3.67% | [5] -71.9% | [6] -5.54% | [7] -99.8% | [8] -83.5% | [9] -90.8% | [10] -84.7% | [11] 0.0738% | [12] -41% | [13] -73.4% | [14] -36.2% | [16] -64.1% | [17] -68.3% | [18] -19.5% | [19] -34.5%

CC[C@@H]1C(=O)N(C)c2cnc(Nc3ccc(C(=O)NC4CCC(N5CCN(CC6CC6)CC5)CC4)cc3OC)nc2N1C(C)C (some centres not stated)
inactive: [4] 25.9% | [11] 21.2% | [14] 19.9% | [16] 10.6%
active: [1] 2.76% | [2] -25.9% | [3] -8.67% | [5] -16.3% | [6] 9.7% | [7] -96.5% | [8] -47.3% | [9] -72.1% | [10] -72.3% | [12] 7.06% | [13] -52.3% | [17] -51.8% | [18] 0.0303% | [19] -19.6%

COC(=O)[C@H](Cc1ccccc1)NC(=O)[C@@H](OC)[C@@H]1Cc2cc3cc(OC4CC(OC5CC(O)C(O)C(C)O5)C(O)C(C)O4)c(C)c(O)c3c(O)c2C(=O)[C@H]1OC1CC(OC2CC(OC3CC(C)(O)C(O)C(C)O3)C(O)C(C)O2)C(O)C(C)O1 (some centres not stated)
active: [1] 5.61% | [2] 4.24% | [3] -86.8% | [4] 4.82% | [5] 2.62% | [6] -9.57% | [7] -78% | [8] -56.6% | [9] -18.2% | [10] -27% | [11] -2.04% | [12] 4.42% | [13] -7.79% | [14] 6.76% | [15] -8.69% | [18] 4.07% | [19] -5.77%
inactive: [16] 15.3%

COc1ccc(Br)cc1NC(=O)Nc1cccc2c1ccn2Cc1ccnc(N)c1
inactive: [3] 26.7% | [4] 37.3% | [5] 13.9% | [6] 17.3% | [7] 23.5% | [8] 29% | [10] 53.3% | [11] 31.3% | [12] 40.9% | [14] 22.1% | [15] 24.1% | [16] 15% | [18] 27.3%
active: [1] 1.92% | [2] -40.6% | [9] -68% | [13] 9.39% | [19] 8.16%

Cc1nc(Nc2n[nH]c3c2CN(C(=O)N[C@H](CN(C)C)c2ccccc2)C3(C)C)c2sccc2n1
inactive: [1] 20% | [11] 12.9%
active: [2] -29.6% | [3] -80% | [4] 0.125% | [5] -22.7% | [6] -10% | [7] -84.9% | [8] -87% | [9] -41.3% | [10] -33.7% | [12] -6.2% | [13] -11.3% | [14] -30.1% | [15] 3.72% | [16] -5.88% | [18] 1.05% | [19] -0.869%

O=C1C=CC2(NN=C(c3ccccc3)N2c2ccc(Cl)cc2)c2cccc(O)c21 (configuration not stated)
inactive: [1] 18.7% | [2] 73% | [3] 33.1% | [4] 34.8% | [5] 18.1% | [6] 39.1% | [10] 52.6% | [11] 75.1% | [12] 26.4% | [13] 28.2% | [14] 100% | [15] 61.1% | [16] 84% | [18] 83.1% | [19] 61.8%
active: [7] -70.2% | [8] -33.1% | [9] 2.09%

O=C(Nc1ccc(Nc2ncnc3sc4c(c23)CCOC4)cc1)Nc1ccc(Cl)c(C(F)(F)F)c1
inactive: [1] 98.9% | [2] 81.1% | [3] 69.1% | [4] 110% | [5] 99.9% | [6] 60.8% | [8] 93.4% | [9] 99.9% | [10] 95.1% | [11] 105% | [12] 105% | [13] 115% | [14] 109% | [15] 86.6% | [16] 107% | [17] 89.5% | [18] 86.7% | [19] 74.4%

CCNC(=O)C#Cc1ccc2c(C(=Nc3ccc(CN(C)C)cc3)c3ccccc3)c(O)[nH]c2c1
active: [2] -40% | [3] 3.23% | [8] -32.5% | [9] -75.7% | [10] -11.6% | [13] 8.22% | [17] -40.3%
inactive: [1] 27.7% | [4] 29.5% | [5] 22.4% | [6] 44.4% | [11] 49% | [12] 36.5% | [14] 25.7% | [15] 35.6% | [16] 32.7% | [18] 17.3% | [19] 10.9%

O=C1OCC2=C1C(c1cccc(F)c1)c1cc3c(cc1N2CCO)OCCO3 (configuration not stated)
inactive: [3] 27.3% | [4] 18.6% | [5] 17.8% | [6] 24.8% | [8] 33% | [9] 31.4% | [10] 44.8% | [11] 37.5% | [12] 31% | [13] 42.1% | [14] 57.7% | [15] 23.9% | [16] 31.8% | [17] 13.4%
active: [1] 9.75% | [2] 4.94% | [18] 7.52% | [19] 7.49%

O=C(Cc1ccc(-c2ccc(OCCN3CCOCC3)cc2)cn1)NCc1ccccc1
active: [1] 7.16% | [2] 4.32% | [5] 3.6% | [7] -39.8% | [17] 1.26% | [18] 9.96%
inactive: [3] 15.3% | [4] 14.1% | [6] 15.2% | [8] 29% | [9] 17.5% | [10] 36.1% | [11] 26.1% | [12] 20.3% | [13] 35.8% | [14] 40.3% | [16] 19% | [19] 18.1%

CCc1nc2cc(F)c(/C=C/C(=O)NO)cc2c(=O)n1CCc1ccccc1
active: [5] 7.95% | [8] -21.7% | [9] -33.9% | [20] 9.96% | [13] -15% | [14] 1.94% | [15] 3.69% | [16] 0.745% | [17] -14.1% | [18] 3.07% | [19] 3.34%
inactive: [1] 24.4% | [2] 13.2% | [3] 34.8% | [4] 30.2% | [6] 22.6% | [10] 19.4% | [11] 25.7% | [12] 13.6%

COc1cc2ncnc(Nc3ccc(F)c(Cl)c3)c2cc1NC(=O)/C=C/CN1CCCCC1
active: [1] -49.7% | [2] -63.4% | [3] -97.8% | [4] -47.5% | [5] -77.1% | [6] -58.3% | [8] -84.3% | [9] -90.2% | [10] -85.5% | [11] -40.3% | [12] -76.1% | [13] -90.2% | [14] -88.8% | [15] -97.9% | [16] -85.4% | [17] -80.4% | [18] 6.37% | [19] -13.1%

Cc1cc(Nc2nc(N[C@@H](C)c3ncc(F)cn3)ncc2Cl)n[nH]1
inactive: [1] 58.4% | [2] 39.1% | [3] 88.3% | [4] 80.9% | [5] 52.7% | [6] 81.8% | [8] 65% | [9] 37.9% | [10] 87.8% | [11] 99.6% | [12] 77.6% | [13] 51% | [14] 82.8% | [15] 63.4% | [16] 70.1% | [18] 76.6% | [19] 62.3%
